# Experimental data reported in PubChem BioAssay (NCI).
# This is part of a sample that, as a whole, favours compounds with a hit. Of some 83,000 tested, about 20% had one in any assay.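 Single-concentration screen, 48 h exposure, 96-well plates. Endpoint: percent growth. Below 10 = active.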 A number with no mark means an inactive call. Calls of active or inactive are those of the source.
# Tested on: MOLT-4 leukemia
# Experiment: NCI-60 one-dose screen, 48 h (100 = growth as untreated, 0 = no growth, -100 = all killed)
# Conditions: 10 µM unless noted
# Protocol: Growth inhibition of the MOLT-4 human tumor cell line is measured as a screen for anti-cancer activity. Cells are grown in 96 well plates and exposed to the test compound for 48 hours. Compounds are tested at a single concentration, which is 10^-5 M for most compounds. The reported endpoint is percent growth (GI% or GIPRCNT), where numbers from 0 - 100% represent growth inhibition, and numbers from -100% - 0 represent cell death. For example, a value of 40 represents 60% growth inhibition. A value of 0 means no net growth occurred over the course of the experiment. A value of -40 indicates 40% of cells at the beginning of the experiment died by the end of the experiment. A value of -100 means all cells are dead at the end of the experiment.
# NCI-60 Human Tumor Cell Lines Screen was performed using the standard one-dose NCI protocol, which is described in more detail at https://dtp.cancer.gov/discovery_development/nci-60/default.htm.
# Compounds with GIPRCNT values below 10 were considered active. Activity score was based on GIPRCNT using the following formula: […]
# Score is 0 for GIPRCNT values of 100 or above, 50 for GIPRCNT values of 0, and 100 for GIPRCNT values of -100.
row,SMILES,growth
1,CC(C)(C)c1nn(-c2ccccc2)c2c1CC1(CN2Cc2ccc3c(c2)OCO3)C(=O)c2ccccc2C1=O,80.3%
2,Oc1cccc(Nc2nccc(-c3ccc4ccccc4c3)n2)c1,23.5%
3,CC/C=C\C[C@H](O)C/C=C1/C(=O)C=C[C@@H]1C/C=C\CCCC(=O)OC(C)C,-24.5% (active)
4,C=C1CCC2C3(C)COC(C)(C)OC3CCC2(C)C1C/C=C1/C(=O)OCC1OC(C)=O (stereo not given),-16.8% (active)
5,COCCOc1ccc(-c2nc3ccc(-c4nc5ccc(N6CCN(C)CC6)cc5[nH]4)cc3[nH]2)cc1,0.928% (active)
6,CCc1ccc(C(c2ccc(CC)cc2)C(Cl)(Cl)CCl)cc1,84.4%
7,CC(=O)OCC1OC(OC2=C(CC=C(Cl)Cl)C(=O)c3ccccc3C2=O)C(OC(C)=O)C(OC(C)=O)C1OC(C)=O (stereo not given),-21.1% (active)
8,O=[N+]([O-])c1cccc(-c2nc3sccn3c2-c2ccnc(NCCCNS(=O)(=O)c3cccc(F)c3)n2)c1,-34.4% (active)
9,CCN(CC)Cc1cc(Nc2c3ccccc3nc3cc(Cl)ccc23)ccc1O,-28.9% (active)
10,COc1cc(OC)c(/C=C/C(=O)c2c(OC)cc(OC)cc2OC)c(OC)c1,-2.79% (active)
11,OCCNCCNc1c2ccccc2nc2ccccc12,16.7%
12,Cl/C(=N\Nc1ccccc1)c1ccccc1,80.1%
13,COc1cccc(/C=C2/C(=O)N(Cc3ccco3)SC2=S)c1OC,92.1%
14,O=C(CN1CCN(c2cc3c(cc2F)c(=O)c(C(=O)O)cn3C2CC2)CC1)Nc1nc(-c2ccc(Cl)cc2)cs1,30.5%
15,O=S(=O)(Nc1ccc(Cl)cc1Cl)c1ccc(-c2cnc(C3CC3)o2)cc1,24.3%
16,O=C(O)c1ccc(=O)[nH]n1,89%
17,COCCCNc1nc(NC(=O)c2ccc(F)cc2C)cc(-c2cccnc2)n1,93.9%
18,COc1ccc(Cl)cc1Nc1nc(C(F)(F)F)ccc1C(=O)N/N=C/c1cccnc1,2% (active)
19,CCOC(=O)c1c2ncccc2n2c(=O)n(-c3ccc(Cl)cc3)nnc12,86.8%
20,COc1ccccc1-c1ccc2c(N)c(C(=O)c3ccc4c(c3)OCO4)sc2n1,36.6%

row,SMILES,growth
1,CC(C)CC(CC1=CCC2CC1C2(C)C)C1=C(O)C(C)(C)C(=O)C(C)(C)C1=O (stereo not given),-24% (active)
2,CCCCCCCCCc1cc(CN2CCCCC2)c(O)c(CN2CCCCC2)c1,56%
3,CCOC(=O)C(CC)n1c(=O)c2cc(OC)c(OC)cc2c2cnc3[nH]ccc3c21 (stereo not given),53.6%
4,Clc1ccc(-c2nnc(COc3ccccc3Cl)o2)cc1,90.5%
5,O=C(Nc1cccc2c1C(=O)c1cccc(Nc3cccc4c3C(=O)c3cccc(NC(=O)c5ccccc5)c3C4=O)c1C2=O)c1ccccc1,104%
6,CC/C=C\C[C@H](O)C/C=C1/C(=O)C=C[C@@H]1C/C=C\CCCC(N)=O,-13% (active)
7,Cc1ccc(Nc2nc(N)nc(Nc3ccc4ccccc4c3)n2)cc1,47.9%
8,COc1c(C2CC(=O)Nc3c2cnn3Cc2ccco2)cc2c(c1OC)OCO2 (stereo not given),1.51% (active)
9,C=CC[N+]1(CC)CCN=C1CCCCCCCCCCCCCCCCC (stereo not given),-60% (active)
10,CCOC(=O)c1c2c(n3ccc(NC(=O)CCN(CC)CC)cc13)C(=O)c1ncccc1C2=O,29.3%
11,CCOC(=O)c1cnc2cc(Cl)c(F)cc2c1Nc1cccc(NS(C)(=O)=O)c1,99.9%
12,COc1cc(-c2cc(-c3nc4ccc(Cl)cc4[nH]3)[nH]n2)cc(OC)c1OC,4.79% (active)
13,CC[C@H](CO)Nc1nc(NCc2ccccc2)n2ncc(C(C)C)c2n1,-12.9% (active)
14,COc1ccc(/C=C/C(=O)c2ccc(NC(=O)c3cc4cc5ccccc5nc4s3)cc2)cc1OC,114%
15,COc1ccc2[nH]c(=O)c(/C=C/C(=O)c3ccc(Nc4nccc(-c5ccc6ccccc6c5)n4)cc3)cc2c1,101%
16,CC#Cc1nc2ccccc2c(=O)[nH]1,19.3%
17,C=CC[N+]1(CCO)CCN=C1CCCCCCCCCCCCC (stereo not given),-42.6% (active)
18,Cc1cc(OCc2ccc(C(F)(F)F)cc2)c2c(c1)C(=O)C=C(NCCN1CCCC1)C2=O,16.4%
19,Cc1ccc2c(NCCCN(C)C)c3c(C)nn(C)c3nc2c1,10.7%
20,CC[C@]12C=CCN3CC[C@@]4(c5ccc(OC)cc5N(C)[C@H]4[C@@](O)(C(=O)OC)[C@@H]1OC(=O)CCC(=O)N[C@@H](Cc1c[nH]c4ccccc14)C(=O)OC)[C@@H]32,-35.5% (active)
